Screens as filed in PubChem BioAssay.
MITF inh: human MITF inhibition, primary screen; O75030; AlphaScreen MITF homodimerization, bead proximity signal; inhibition, % at 2.6 µM; 0.91% of 650,000 active; AID 1259374; in the data active = inhibition above about 50%;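 note: 0% = vehicle wells with protein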
FBW7 activator: activators of human E3 ligase FBW7 | Q969H0 | normalized activity (activation), % at 26.1 µM | 0.13% of 650,000 active | AlphaScreen FBW7–phospho-cyclin E peptide binding, activator screen; in the data active = normalized activity above about 1.9%;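 note: purified mutant Fbw7 with reduced substrate affinity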
TEAD-YAP inh: TEAD-YAP interaction inhibition | inhibition, % at 9.12 µM | HEK-TIYL cells, TEAD-Gal4/YAP UAS-luciferase luminescence | 1.4% of 640,000 active; in the data active = inhibition above about 32%;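 note: 0% = median of test compound wells and 100% = reference inhibitor wells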
GPR151 ag: human GPR151 activation. PathHunter beta-arrestin GPR151 cells, luminescence. 1% of 650,000 active. AID 1508602. activation, % at 11.2 µM; in the data active = activation above about 4.9%;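 note: 0% = median of compound wells and 100% = cells with positive control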
Target sequence (Q8TDV0 whole entry, looked up): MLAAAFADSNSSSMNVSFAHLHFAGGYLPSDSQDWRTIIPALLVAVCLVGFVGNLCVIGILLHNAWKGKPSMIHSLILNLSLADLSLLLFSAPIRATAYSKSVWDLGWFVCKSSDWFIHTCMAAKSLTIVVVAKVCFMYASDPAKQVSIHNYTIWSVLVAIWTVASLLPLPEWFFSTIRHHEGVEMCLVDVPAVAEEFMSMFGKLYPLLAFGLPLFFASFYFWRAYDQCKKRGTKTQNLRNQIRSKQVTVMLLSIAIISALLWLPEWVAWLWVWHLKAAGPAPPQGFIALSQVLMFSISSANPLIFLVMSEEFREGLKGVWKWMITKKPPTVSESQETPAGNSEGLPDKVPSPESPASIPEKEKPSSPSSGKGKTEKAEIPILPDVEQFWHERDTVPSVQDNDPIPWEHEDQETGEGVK
The depositor's hits bear a star; ! = repeats disagree. An excerpt weighted towards active compounds, which were near 3.5% of everything screened.

SMILES	MITF inh	FBW7 activator	TEAD-YAP inh	GPR151 ag
COc1cc(C(=S)N2CCCCC2)ccc1OCc1ccccc1	-1	-1	-25	0
c1ccc(COc2ccc(OCCCCn3cncn3)cc2)cc1	7	0	-12	-2
CC1(C)C(=O)NCCN1C(=O)c1ccc(C(=O)c2ccccc2)cc1	-16	0	39*	-1
c1ccc(-n2cnc3c(NCc4nc5ccccc5[nH]4)nc(Nc4cccnc4)nc32)cc1	9	0	73*	-3
O=c1/c(=C\c2ccc3c(c2)OCO3)sc2nc3ccccc3n12	6	0	38*	0
O=C(C1CCN(Cc2cc(Cl)ccc2O)CC1)N1CCN(Cc2ccccc2)CC1	59*	0	6	1
Cc1cc2nc(-c3cccc(NC(=S)NC(=O)c4ccco4)c3)oc2cc1C	10	1	47*	-1
CCCCC(=O)NC(c1ccc2c(c1)OCO2)c1cc(Cl)c2cccnc2c1O (stereo unspecified)	12	0	3	-2
CC(C)c1ccc(NS(=O)(=O)c2cccc3cnccc23)cc1	17	0	56*	0
CCOC(=O)c1[nH]c2ccccc2c1C=O	8	0	0	0
CCN(CC)C(=O)CSc1nnc(-c2cccnc2)n1C	6	0	-8	-1
Cc1ncn(-c2ccc(Nc3cc(-c4nocc4-c4c(C)n[nH]c4C)ccn3)cc2)n1	5	0	48*	-2
Cc1ccnc(NC(c2ccc3c(c2)OCO3)c2ccc3cccnc3c2O)c1 (stereo unspecified)	28	0	82*	1
CC(C)OCCCNc1ncnc2ccc(Br)cc12	-8	0	46*	1
Cc1ccccc1CN1CCN(C(=O)C(c2ccccc2)c2ccccc2)CC1	38	0	2	-1
CC(C)n1cnc2c(NCc3nc4ccccc4[nH]3)nc(-c3ccc(N4CCOCC4)nc3)nc21	-1	0	70*	-1
Cc1ccnc(SCc2cc(=O)c(OC(=O)c3cc(Cl)ccc3Cl)co2)n1	9	0	7	-1
Cc1nc(/N=C(\N)Nc2ccccc2)[nH]c(=O)c1C	12	2.2*	7	0
COc1ccc2cc3cc(C(=O)NCCc4ccc(OC)c(OC)c4)oc3nc2c1	-13	0	45*	2
Cc1ccc(NC(=O)CSc2nncn2C)cc1	9	0	-9	0
COC(=O)C1=C(C)Nc2nnnn2C1c1ccc(OC)cc1 (stereo unspecified)	8	1	4	-1
O=C(/C=C/Nc1cccc(O)c1)c1ccc(Cl)cc1	5	0	97*	-1
O=C(Oc1cccc(NC(=O)c2ccco2)c1)c1ccc(F)c(S(=O)(=O)N2CCOCC2)c1	-14	0	2	0
N#Cc1cc(-c2ccnc(Nc3ccc(CN4CCCCC4)cc3)n2)cc(N2CCOCC2)c1	1	0	36*	0
CCc1ccc(C(=O)/C=C/Nc2ccccc2O)cc1	2	0	39*	-4
SMILES	MITF inh	FBW7 activator	TEAD-YAP inh	GPR151 ag
CCc1ccc(C2NCCc3cc4c(cc32)OCCO4)cc1 (stereo unspecified)	5	0	3	4
CC(C)n1cnc2c(NC3CC3)nc(-c3ccc(C(=O)NC4CC4)cc3)nc21	18	0	33*	-1
CCOCC(=O)Nc1ccc(-c2cn3c(C)csc3n2)cc1	-6	0	51*	0
Oc1c(C(c2ccncc2)N2CCOCC2)ccc2cccnc12 (stereo unspecified)	90*	0	71*	1
COc1cccc(CN(C)C(=O)Nc2c(F)cc(-c3cn[nH]c3)cc2N(C)C)c1	-2	0	-23	1
Cc1ccc(-c2nc3ccccc3s2)cc1NC(=O)c1cccc(I)c1	8	0	2	1
CCOC(=O)c1c(C)[nH]c(C(=O)C(C)Nc2ccc(OC)c(OC)c2)c1C (stereo unspecified)	42	0	43*	-2
Cc1ccc(CC(=O)N2CC(=O)Nc3ccccc32)cc1	6	0	45*	4
CCOc1ccc(/C=C2/NC(=S)NC2=O)c(OCC)c1	21	0	-2	-1
COc1ccc(S(=O)(=O)CCC(=O)Nc2nc3ccc(C)cc3s2)cc1	16	0	-1	-1
O=C(CCC(=O)c1ccc(Cl)cc1)OCc1ccc([N+](=O)[O-])cc1	-4	0	2	1
Oc1cccc2ccc(/C=N/Nc3ccc4ccccc4n3)nc12	-10	0	33*	-3
CN(C)c1ccc(C(CNC(=O)Cc2ccc(F)cc2)N2CCN(c3ccccc3)CC2)cc1 (stereo unspecified)	72*	0	-1	1
COc1cc(/C=C2/NC(=S)NC2=O)ccc1O	-1	0	54*	0
Oc1c(C(Nc2ncccn2)c2ccco2)ccc2cccnc12 (stereo unspecified)	8	0	-5	0
COC(=O)c1sccc1NC(=O)c1cc2ccccc2c(=O)o1	1	0	3	0
Cc1ccc(-c2noc(CNC(=O)Nc3ccccc3C)n2)cc1	25	0	-7	0
COc1ccc2oc(=O)c(C(=O)Nc3cc(C)ccn3)cc2c1	-5	0	34*	1
NS(=O)(=O)c1ccc(CCNc2ncnc3sc(-c4ccccc4)cc23)cc1	1	0	42*	-2
CN(C)c1ccc2c(c1)OC(N)=C(C#N)C2c1ccc(C(F)(F)F)cc1 (stereo unspecified)	-9	0	9	2
O=C(c1ccc([N+](=O)[O-])cc1)N1CCCc2ccccc21	12	0	-10	-1
O=C(N/N=C/c1cc([N+](=O)[O-])ccc1O)C(=O)Nc1ccccc1OC(F)(F)C(F)F	2	0	8	-1
c1ccc2[nH]c(CNc3nc(N4CCN(Cc5ccc6c(c5)OCO6)CC4)nc4c3ncn4-c3ccsc3)nc2c1	-3	0	85*	0
Cn1c(=O)oc2cc(S(=O)(=O)N3CCN(c4ncccn4)CC3)ccc21	6	0	5	1
O=C(N/N=C/c1ccc(O)cc1O)c1nn(Cc2ccccc2)c(=O)c2ccccc12	25	-1	64*	-2
SMILES	MITF inh	FBW7 activator	TEAD-YAP inh	GPR151 ag
CCN(CC)c1ccc(C2NC(=O)c3ccccc3N2)cc1 (stereo unspecified)	-4	0	79*	2
Cc1nc(SCc2ccc(Cl)c(Cl)c2)n[nH]1	17	0	8	-1
Cc1ccc(C)c(C(=O)COC(=O)c2cccc(NC(=O)Cc3ccccc3)c2)c1	1	0	42*	0
CCOc1ccc(/C=C(/C#N)C(=O)Nc2ccc(O)cc2)cc1OC	-5	0	-3	0
CNC(=O)c1ccccc1Nc1cc(Nc2ccc3c(c2)CC(=O)N3C)ncc1C(F)(F)F	-3	0	65*	-2
COc1ccccc1N1C(=O)NC(=O)/C(=C/c2cccc(OC)c2OC)C1=O	-10	0	2	-1
